Experimental findings from PubChem BioAssay (Tox21) are described below.

SMILES strings stand for the structures. Unmarked numbers belong to inactive results. Results filed as inconclusive are left out. Active and inactive are the calls of the source. Unless noted, the call rests on the fitted dose curve; in most records, active means well fitted curve in the direction sought with a large enough effect in the repeat runs; inconclusive means weak or mixed curves; inactive means no such curve, though single readings can be large; an effect the other way counts as inactive or inconclusive.

Experiment [1] is described as follows: qHTS assay to identify small molecule agonists of the estrogen receptor alpha (ER-alpha) signaling pathway in the presence of an antagonist - cell viability counter screen (AID 1259386).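 Further: series mostly up to about 92 µM; cells exposed to compounds for 22 h at 37 °C before the viability read; nearly all actives have a fitted effect of over 30% in size.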 The method in brief:
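VM7Luc4E2 cells (endogenous full-length ER-alpha, 4×ERE-luciferase) were held 5 days in phenol red-free medium with 10% charcoal-stripped FBS, plated, then given 10.0nM ICI-182,780 and compounds at 15 concentrations for 22hr at 37C; viability read by CellTiter-Fluor fluorescence.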

Experiment [2] concerns the target Progesterone receptor (Homo sapiens) (UniProt P06401). Description: qHTS assay to identify small molecule agonists of the progesterone receptor (PR) signaling pathway (AID 1346784; calls by dose curve; further: nearly all actives have a fitted effect of over 30% in size; further: potency means the concentration at half of the fitted maximal effect). The method in brief:
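Fluorescence from LiveBLAzer B/G FRET substrate cleavage (2 hr, RT) reported PR activation in PR-UAS-bla HEK 293T cells treated 16 hr at 37C/5% CO2 with compounds; medium contained 2% charcoal-stripped FBS.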
(qHTS replaces the single test concentration by a dilution series.)

Experiment [3] in a line: qHTS assay to identify small molecule antagonists of the progesterone receptor (PR) signaling pathway - cell viability counter screen (AID 1346798). Further: series mostly up to about 92 µM; nearly all actives have a fitted effect of over 50% in size. The method in brief: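 CellTiter-Glo luminescence; PR-UAS-bla HEK293T, 3,000 cells/well; compound + R5020, 16 hr, 37C/5% CO2; 30 min RT before read.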
Experiment [4] in a line: qHTS assay to identify small molecule agonists of the progesterone receptor (PR) signaling pathway - cell viability counter screen (AID 1346799; calls by dose curve; further: nearly all actives have a fitted effect of over 45% in size). The method in brief: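 In parallel with the beta-lactamase readout, cytotoxicity toward PR-UAS-bla HEK293T cells was measured by CellTiter-Glo luminescence following 16 hr compound incubation in 2% charcoal-stripped FBS medium.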

A short description of experiment [5]: qHTS assay to identify small molecule antagonists of the TGF-beta/Smad signaling pathway - cell viability counter screen (AID 1346824). Further: nearly all actives have a fitted effect of over 50% in size. In a few lines:
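Cytotoxicity counter-screen run in the same wells as the beta-lactamase Smad reporter read: CellTiter-Glo luminescence after 30 min at room temperature. HEK 293T SBE-bla cells had 5 hr compound exposure at 37 C with TGF-beta1 (0.25 ng/mL stock).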

A short description of experiment [6]: qHTS assay to identify small molecule agonists of the TGF-beta/Smad signaling pathway - cell viability counter screen (AID 1346829). Further: top concentration of the series differs between compounds; nearly all actives have a fitted effect of over 45% in size. The method in brief: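 Luminescence from CellTiter-Glo, read after a 30 min room-temperature incubation, gives cell viability of SBE-bla HEK 293T cells treated 5 hr with compounds at 37 C.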
The target in experiment [7] is Thyrotropin-releasing hormone receptor (Homo sapiens) (UniProt P34981). As to the kind of experiment: qHTS assay to identify small molecule antagonists of the thyrotropin-releasing hormone receptor (TRHR) signaling pathway (AID 1346877; active means well fitted inhibition curve with a large enough effect in the repeat runs, not every such curve was filed as active; further: series mostly up to about 51 µM). The method in brief: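 TRHR-expressing HEK293 cells were seeded, cultured 18 h at 37 °C, then loaded with calcium dye for 2 h. Compounds were pre-incubated 5 min at room temperature before 1 nM TRH (final) was added, and kinetic fluorescence was recorded for 3 min.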
Sequence of Thyrotropin-releasing hormone receptor (Homo sapiens) (P34981 whole entry, looked up): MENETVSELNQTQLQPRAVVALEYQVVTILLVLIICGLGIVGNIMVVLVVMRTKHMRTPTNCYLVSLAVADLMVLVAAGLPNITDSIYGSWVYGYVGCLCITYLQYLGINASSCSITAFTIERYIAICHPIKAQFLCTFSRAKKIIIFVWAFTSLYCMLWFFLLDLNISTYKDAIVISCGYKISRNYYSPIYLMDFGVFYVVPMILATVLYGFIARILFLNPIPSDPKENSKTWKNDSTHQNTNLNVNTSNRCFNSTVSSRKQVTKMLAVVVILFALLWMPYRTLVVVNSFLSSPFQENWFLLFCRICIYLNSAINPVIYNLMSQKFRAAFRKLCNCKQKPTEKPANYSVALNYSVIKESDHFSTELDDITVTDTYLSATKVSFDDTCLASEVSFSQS

For experiment [8] the target is unchanged. Description: qHTS assay to identify small molecule agonists of the thyrotropin-releasing hormone receptor (TRHR) signaling pathway (AID 1346891; calls by dose curve; further: series mostly up to about 58 µM). In a few lines: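 Compounds were tested as agonists at 15 concentrations, in triplicate, on TRHR-Hek293 cells; calcium-sensitive dye fluorescence was recorded for 3 min following addition.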
The nature of experiment [9]: Human pregnane X receptor (PXR) small molecule agonists, qHTS cell viability counter screen (AID 1346977). Further: nearly all actives have a fitted effect of over 50% in size. The method in brief: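 Viability counter screen: CellTiter-Fluor signal in PXR-Luc HepG2 cells, 24hr compound exposure, 37C, 5% CO2.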
Experiment [10] can be described thus: Caspase-3/7 induction in HepG2 cells by small molecules, qHTS assay (AID 1346978). Further: nearly all actives have a fitted effect of over 15% in size. In a few lines: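 Caspase-3/7 induction was measured by Caspase-Glo 3/7 luminescence (30 min, room temperature) after a 17 hr compound exposure of wild-type HepG2 cells seeded at 2,000 per well and pre-incubated 5 hr.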
Experiment [11] in a line: Caspase-3/7 induction in CHO-K1 cells by small molecules, qHTS cell viability counter screen (AID 1346979). Further: nearly all actives have a fitted effect of over 35% in size. In a few lines: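 Viability readout by fluorescence (CellTiter-Fluor) on wild-type CHO-K1 cells exposed for 16hr at 37C and 5% CO2 to compounds delivered in DMSO; reagent incubated 1hr before reading.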
The nature of experiment [12]: Caspase-3/7 induction in CHO-K1 cells by small molecules, qHTS assay (AID 1346980). Further: nearly all actives have a fitted effect of over 15% in size. The method in brief: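 Luminescent Caspase-Glo 3/7 read (30min, room temperature) quantified apoptosis induction. Cells were wild-type CHO-K1, treated with compound for 17hr at 37 C and 5% CO2.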
Experiment [13] is described as follows: Caspase-3/7 induction in HepG2 cells by small molecules, qHTS cell viability counter screen (AID 1346981). Further: series mostly up to about 92 µM; nearly all actives have a fitted effect of over 30% in size. In a few lines: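 Wild-type HepG2 cells (2,000/well) were allowed to settle for 5 hr at 37 C, 5% CO2, then dosed with compounds in DMSO by pin transfer. After 16 hr at 37 C, CellTiter-Fluor was added and fluorescence read 1 hr later.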
In experiment [14] the target is Nuclear receptor subfamily 1 group I member 2 (Homo sapiens) (UniProt O75469). Description: Human pregnane X receptor (PXR) small molecule agonists, qHTS assay (AID 1346982). Further: nearly all actives have a fitted effect of over 35% in size. In a few lines:
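PXR-Luc HepG2 cells (CYP3A4 promoter-driven luciferase) were seeded in medium with 5% charcoal-stripped FBS, left 5 hr at 37 C, then exposed to compounds in DMSO for 24 hr. Luminescence was read after ONE-Glo addition.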

Experiment [15] addresses Nuclear receptor subfamily 1 group I member 2 (Rattus norvegicus) (UniProt Q9R1A7). As to the kind of experiment: Rat pregnane X receptor (rPXR) activation by small molecules, qHTS assay (AID 1346983). Further: nearly all actives have a fitted effect of over 20% in size. Particulars: rPXR luciferase reporter cells, One-Glo luminescence, 24 h; stronger effect = higher value. The method in brief: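 Luminescent readout (One-Glo luciferase, 30 min room temperature) followed 24 hr compound treatment at 37 C of rPXR cells plated 2,000 per well and preincubated 5hr; qHTS format with compounds delivered in DMSO.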

Experiment [16] deals with Nuclear receptor subfamily 1 group I member 2 (Homo sapiens) (UniProt O75469). Description: CYP3A4 induction through human pregnane X receptor (PXR) by small molecules, qHTS assay (AID 1346984). Further: nearly all actives have a fitted effect of over 40% in size. The method in brief: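 DPX-2 cells (HepG2 co-transfected with PXR and CYP3A4 promoter-luciferase) treated with compounds 24 h at 37C; luciferin-IPA CYP3A4 substrate 3uM final added for 3 h, then One-Glo; luminescence read. qHTS format.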
Sequence of Nuclear receptor subfamily 1 group I member 2 (Homo sapiens) (O75469 whole entry, looked up): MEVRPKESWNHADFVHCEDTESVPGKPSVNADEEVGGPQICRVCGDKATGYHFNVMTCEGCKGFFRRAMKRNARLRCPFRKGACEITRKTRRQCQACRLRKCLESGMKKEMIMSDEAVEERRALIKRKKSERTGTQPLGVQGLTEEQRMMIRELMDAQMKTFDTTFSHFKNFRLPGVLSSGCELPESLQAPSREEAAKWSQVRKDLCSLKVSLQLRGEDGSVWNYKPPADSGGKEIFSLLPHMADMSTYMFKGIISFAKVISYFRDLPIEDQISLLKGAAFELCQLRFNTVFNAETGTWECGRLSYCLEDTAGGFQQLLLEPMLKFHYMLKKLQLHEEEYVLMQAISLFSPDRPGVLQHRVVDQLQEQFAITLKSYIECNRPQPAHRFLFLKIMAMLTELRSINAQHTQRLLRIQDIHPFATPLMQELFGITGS

The target is the same in experiment [17]. As to the kind of experiment: Human pregnane X receptor (PXR) activation by small molecules, qHTS assay (AID 1346985). Further: nearly all actives have a fitted effect of over 40% in size. The method in brief: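 DPX-2 cells (HepG2 co-transfected with a PXR response element and a CYP3A4-promoter luciferase construct) were seeded at 2,000 per well, rested 5 hr at 37C, then exposed to DMSO-dissolved compounds for 24 hr. Activation was read as luciferase luminescence.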

A short description of experiment [18]: qHTS assay to identify small molecule agonists of the TGF-beta/Smad signaling pathway (AID 1346859; active means well fitted activation curve with a large enough effect in the signal ratio in the repeat runs, not every such curve was filed as active; the % refers to the signal ratio; further: series mostly up to about 77 µM). The method in brief: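 After overnight seeding, SBE-bla HEK 293T cells are dosed with compounds in DMSO and kept 5 hr at 37 C, 5% CO2. LiveBLAzer-type FRET substrate is then applied for 2 hr at room temperature.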
Experiment [19] has as its target Progesterone receptor (Homo sapiens) (UniProt P06401). As to the kind of experiment: qHTS assay to identify small molecule antagonists of the progesterone receptor (PR) signaling pathway (AID 1346795; active means well fitted inhibition curve with a large enough effect in the signal ratio in the repeat runs, not every such curve was filed as active; the % refers to the signal ratio). In a few lines: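 Fluorescence intensity measured 2 hr after adding beta-lactamase FRET substrate to PR-UAS-bla HEK293T cells that had been co-treated 16 hr with compound and 1 nM R5020 (final concentration) in 2% charcoal-stripped FBS.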
On the % scale 0 is the no-effect control and ±100 the full control effect.

Sequence of Progesterone receptor (Homo sapiens) (P06401 whole entry, looked up): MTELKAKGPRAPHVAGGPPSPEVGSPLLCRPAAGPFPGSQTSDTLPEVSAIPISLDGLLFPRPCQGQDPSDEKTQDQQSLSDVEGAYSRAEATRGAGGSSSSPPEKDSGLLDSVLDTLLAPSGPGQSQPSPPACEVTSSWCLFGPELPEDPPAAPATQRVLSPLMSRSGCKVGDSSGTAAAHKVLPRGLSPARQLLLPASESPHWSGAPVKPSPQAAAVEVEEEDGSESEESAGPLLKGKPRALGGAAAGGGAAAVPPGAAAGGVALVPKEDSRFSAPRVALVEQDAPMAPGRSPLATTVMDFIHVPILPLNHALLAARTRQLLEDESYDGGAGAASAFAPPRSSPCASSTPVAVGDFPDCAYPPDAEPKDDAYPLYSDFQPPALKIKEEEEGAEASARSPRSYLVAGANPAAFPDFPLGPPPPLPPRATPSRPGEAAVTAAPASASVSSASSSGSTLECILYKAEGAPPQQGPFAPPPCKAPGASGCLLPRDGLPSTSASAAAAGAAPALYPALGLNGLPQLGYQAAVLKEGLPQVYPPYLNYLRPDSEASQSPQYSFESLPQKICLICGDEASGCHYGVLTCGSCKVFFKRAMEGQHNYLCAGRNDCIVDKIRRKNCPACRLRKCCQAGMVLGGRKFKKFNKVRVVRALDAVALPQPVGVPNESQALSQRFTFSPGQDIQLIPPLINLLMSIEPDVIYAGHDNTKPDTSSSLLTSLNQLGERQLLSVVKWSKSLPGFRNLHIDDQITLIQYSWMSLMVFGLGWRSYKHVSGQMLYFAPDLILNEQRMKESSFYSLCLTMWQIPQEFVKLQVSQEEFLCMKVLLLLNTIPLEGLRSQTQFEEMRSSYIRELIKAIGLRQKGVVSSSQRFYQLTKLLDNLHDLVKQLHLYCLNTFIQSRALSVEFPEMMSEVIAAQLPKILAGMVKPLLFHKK
Sequence of Nuclear receptor subfamily 1 group I member 2 (Rattus norvegicus) (Q9R1A7 whole entry, looked up): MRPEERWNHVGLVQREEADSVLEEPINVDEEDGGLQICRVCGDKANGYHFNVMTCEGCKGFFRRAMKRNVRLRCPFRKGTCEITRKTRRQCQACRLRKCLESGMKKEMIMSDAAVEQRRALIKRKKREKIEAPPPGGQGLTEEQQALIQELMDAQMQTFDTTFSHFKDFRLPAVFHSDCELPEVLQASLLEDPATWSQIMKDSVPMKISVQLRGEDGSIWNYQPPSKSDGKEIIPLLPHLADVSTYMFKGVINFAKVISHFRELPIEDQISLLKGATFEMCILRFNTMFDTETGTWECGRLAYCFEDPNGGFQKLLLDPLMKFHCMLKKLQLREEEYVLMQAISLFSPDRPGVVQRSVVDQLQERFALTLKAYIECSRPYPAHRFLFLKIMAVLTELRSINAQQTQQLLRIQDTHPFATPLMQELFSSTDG

In the case of `CN1CCN(c2cc3c(cc2F)c(=O)c(C(=O)O)cn3-c2ccc(F)cc2)CC1`, the Potency entry in [1], in experiment [3], in [4], in experiment [5], in experiment [9] and in [10] was “inactive” each time. Besides, the Potency entry in experiment [11], in experiment [13], in [14], in [16] and in [17] was “inactive” in each case. In [2], the Potency is 29.8 µM (active). Besides, the call in experiment [6], in experiment [7], in experiment [8] and in experiment [12] was inactive. Moreover, the max activation in [15] is -3.97%.
Turning to `CCOC(=O)c1ccc(C)cc1`, the Potency entry in experiment [1], in experiment [3], in [4], in experiment [5], in experiment [9] and in experiment [10] was “inactive” in each case. Also, the Potency entry in [11], in [13] and in experiment [14] was “inactive” throughout. The outcome in [6], in [18], in [7], in experiment [8] and in experiment [12] was inactive.
As for `FC(F)OC(Cl)C(F)(F)F` (configuration not stated), the Potency result in experiment [1], in experiment [2], in [3], in [4], in experiment [5] and in [9] was “inactive” in each case. Further, the Potency entry in [10], in [11], in experiment [13], in [14], in experiment [16] and in experiment [17] was “inactive” throughout. In addition, the call in experiment [6], in experiment [18], in experiment [7], in experiment [8] and in experiment [12] was inactive. Besides, the max activation in [15] was -3.14%.
On to `CCS(=O)(=O)c1ccc(OC)c(C(=O)OC)c1`, for which the Potency entry in [1], in [3], in experiment [4], in experiment [5], in experiment [9] and in [10] was “inactive” throughout. Moreover, the Potency entry in experiment [11], in experiment [13] and in experiment [14] was “inactive” throughout. The result in [6], in experiment [18], in experiment [7], in experiment [8] and in experiment [12] was inactive.
Turning to `O=C1OC(=O)C2CCCCC12` (configuration not stated), the Potency result in [2], in [19], in experiment [3], in experiment [4], in experiment [5] and in experiment [9] was “inactive” each time. In addition, the Potency entry in experiment [10], in experiment [11], in experiment [13] and in experiment [14] was “inactive” throughout. Further, the outcome in [6], in experiment [18] and in experiment [12] was inactive.
Turning to `Cc1nc2c([nH]1)c(=O)n(C)c(=O)n2Cc1ccco1`, the Potency entry in [1], in experiment [2], in [19], in [3], in [4] and in experiment [5] was “inactive” throughout. The Potency result in experiment [9], in experiment [10], in experiment [11], in experiment [13] and in experiment [14] was “inactive” in each case. The molecule was classed as inactive in [6], in experiment [18], in [7], in experiment [8] and in [12].
